Experimental data: PubChem BioAssay (NCI)
About 83,000 compounds went through this panel and 20% of them were active in at least one assay; those are over-represented in the sample as a whole.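 Percent growth is the endpoint: 0 to 100 indicates growth inhibition (40 means 60% inhibition), 0 means no net growth, and negative values indicate cell death.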 Unmarked numbers belong to inactive results. The source made the active and inactive calls. Rule for the calls: active = growth percent below 10; inactive = the rest.

Assays:
Assay in all cases: NCI-60 one-dose screen, 48 h (100 = growth as untreated, 0 = no growth, -100 = all killed)
Details in all cases: 10 µM unless noted
NCI-H23 lung = test system: NCI-H23 lung
NCI-H226 lung = test system: NCI-H226 lung
NCI-H322M lung = test system: NCI-H322M lung
HOP-62 NSCLC = test system: HOP-62 NSCLC
NCI-H460 lung = test system: NCI-H460 lung
HOP-92 NSCLC = test system: HOP-92 NSCLC
NCI-H522 lung = test system: NCI-H522 lung
A549/ATCC NSCLC = test system: A549/ATCC NSCLC
786-0 renal = test system: 786-0 renal
COLO 205 colon = test system: COLO 205 colon
DU-145 prostate = test system: DU-145 prostate
K-562 leukemia = test system: K-562 leukemia
MALME-3M melanoma = test system: MALME-3M melanoma
MDA-MB-231 breast = test system: MDA-MB-231 breast
RXF 393 renal = test system: RXF 393 renal
SF-268 CNS = test system: SF-268 CNS
SF-295 CNS = test system: SF-295 CNS
SF-539 CNS = test system: SF-539 CNS
UACC-257 melanoma = test system: UACC-257 melanoma
M14 melanoma = test system: M14 melanoma

| SMILES | growth (NCI-H23 lung) | growth (NCI-H226 lung) | growth (NCI-H322M lung) [%] | growth (HOP-62 NSCLC) | growth (NCI-H460 lung) | growth (HOP-92 NSCLC) | growth (NCI-H522 lung) | growth (A549/ATCC NSCLC) | growth (786-0 renal) | growth (COLO 205 colon) | growth (DU-145 prostate) | growth (K-562 leukemia) | growth (MALME-3M melanoma) | growth (MDA-MB-231 breast) | growth (RXF 393 renal) | growth (SF-268 CNS) [%] | growth (SF-295 CNS) [%] | growth (SF-539 CNS) | growth (UACC-257 melanoma) | growth (M14 melanoma) |
| --- | --- | --- | --- | --- | --- | --- | --- | --- | --- | --- | --- | --- | --- | --- | --- | --- | --- | --- | --- | --- |
| O=C(N/N=C/[C@@H](O)[C@H](O)[C@H](O)CO)c1ccc(NC(=O)c2cccnc2)cc1 | 107% | 99.9% | 104 | 102% | 108% | 103% | 99.3% | 101% | 106% | 107% | 112% | 103% | 110% | 102% | 109% | 98.5 | 101 | 103% | 100% | 106% |
| CCN(CC)Cc1cc(Nc2c3ccc(Cl)cc3nc3ccc(OC)cc23)ccc1O | 65.7% | 86% | 62.5 | 80.5% | 34.9% | 60.5% | 39% | 52.4% | 47.3% | 5.97% (active) | 62.6% | 3.14% (active) | 112% | 45.7% | -12.6% (active) | 43.9 | 72.5 | 58.7% | -39.4% (active) | -67.5% (active) |
| COc1ccc(NC(=O)n2nc(/C=C\c3ccc(O)c(OC)c3)cc2/C=C\c2ccc(O)c(OC)c2)cc1 | 43.9% | 87.2% | 58.1 | 32.7% | 14.2% | 89.1% | -13.5% (active) | 27.3% | 32.1% | 107% | 27.2% | 9.25% (active) | 51.9% | 36.5% | 23% | 41.8 | 51.6 | 6.72% (active) | 75.2% | 4.97% (active) |
| Cc1ccc(NC2=C(Cl)C(=O)c3nc(C)ccc3C2=O)cc1 | -30.5% (active) | 38.1% | 55.7 | 75.2% | 9.01% (active) | -71% (active) | -25.7% (active) | 54.6% | 21.6% | 106% | -62.2% (active) | 6.64% (active) | -37.4% (active) | -80.3% (active) | -57.2% (active) | 66.8 | 62.1 | -85.6% (active) | -73.8% (active) | 29.1% |
| Cc1cc(Cl)ccc1NS(=O)(=O)c1ccc(-c2cnc(C3CC3)o2)cc1 | 31.1% | 27.7% | 50.7 | 48.5% | 12.2% | 58.3% | 13.5% | 28.4% | 28.6% | -11% (active) | 21% | 9.89% (active) | 68% | 26.2% | 16.2% | 47 | 16.9 | -19.1% (active) | 69.4% | 10.2% |
| O=C(CCN1C(=O)/C(=C/c2ccc(O)cc2)SC1=S)Nc1ccc(Cl)cc1 | 91.3% | 97.8% | 82.6 | 84.8% | 102% | 85.9% | 19.9% | 92.1% | 99.7% | 120% | 108% | 89.7% | 89.9% | 86.3% | 108% | 90.9 | 92.9 | 96.1% | 101% | 100% |
| CCOC(=O)c1cn2ncnc(Oc3ccc(NC(=O)NCCN4CCOCC4)c(Cl)c3)c2c1C | 99.6% | 92.9% | 88.7 | 87.1% | 100% | 91.7% | 93.9% | 99.2% | 102% | 100% | 109% | 98.3% | 91.5% | 100% | 94.2% | 94.9 | 98.4 | 95.6% | 95.8% | 91.3% |
| O=[N+]([O-])c1ccc(Oc2nc(Nc3ccc(O[C@H]4CO[C@H]5[C@@H]4OC[C@@H]5O)c(Cl)c3)ncc2F)c(Cl)c1 | 25.7% | 19.5% | 29.9 | 23.2% | 22.7% | -7.77% (active) | 8.06% (active) | 40% | 21.4% | 33.3% | 27.3% | 22.2% | 18.6% | 26.8% | 13.6% | 31.6 | 26.4 | 19.5% | 43.9% | 23.9% |
| O=C(N/N=C/[C@H](O)[C@H](O)[C@H](O)CO)c1ccc(NC(=O)c2cccnc2)cc1 | 101% | 105% | 105 | 97.5% | 104% | 103% | 92.7% | 99.8% | 105% | 112% | 111% | 105% | 108% | 94.5% | 107% | 98.6 | 101 | 98.5% | 99.8% | 102% |
| N#C/C(=C\c1cccc2cnccc12)n1nnc2cccc(F)c21 | 27.7% | 62.6% | 89.9 | 53.2% | 35.5% | -25% (active) | 18.3% | 86.6% | 56.4% | 34.3% | 2.26% (active) | 11.9% | 22.6% | 31.7% | -2.13% (active) | 67.4 | 93.4 | 36.6% | 52.1% | 35.1% |
| NC1=C(c2nn[nH]n2)C(c2ccccc2Cl)c2ccc3ccccc3c2O1 (stereo not given) | 76.3% | 76.8% | 89.9 | 66.5% | 87.5% | 69.7% | 35.5% | 83.3% | 82.7% | 86.8% | 93.4% | 22.6% | 64% | 63.7% | 79.3% | 73.2 | 88.9 | 79.2% | 84.7% | 61.3% |
| Cc1cc(O)c(C2=NN(c3ccc(S(N)(=O)=O)cc3)C(c3ccccc3O)C2)cc1Cl (stereo not given) | -19.9% (active) | 0.355% (active) | 46.8 | -3.51% (active) | -47.9% (active) | 5.49% (active) | -56.8% (active) | 3.15% (active) | -55.7% (active) | -94.4% (active) | 1.2% (active) | -36.6% (active) | 21.8% | 4.16% (active) | -10.3% (active) | 10.8 | 58.5 | -21.2% (active) | 66.5% | -68.5% (active) |
| COc1cccc2nc3n(c12)C(c1c(F)cccc1F)SC3 (stereo not given) | 94.8% | 82.7% | 102 | 104% | 99% | 46.4% | 80.4% | 98% | 101% | 106% | 128% | 84.6% | 101% | 93.2% | 105% | 108 | 99.9 | 95.7% | 100% | 111% |
| Cn1cc(C(=O)c2nc(-c3cn(C)c4ccc(F)cc34)no2)c2cc(F)ccc21 | 92.5% | 89.1% | 84 | 92.2% | 90.7% | 83.6% | 79.3% | 87.5% | 107% | 103% | 110% | 96.2% | 96.4% | 96.7% | 116% | 99.6 | 100 | 107% | 94.9% | 100% |
| CC(=O)N1N=C(c2ccc(Nc3nc(Nc4ccc(F)cc4)nc(Nc4ccc(Cl)cc4)n3)cc2)CC1c1ccc(Cl)cc1 (stereo not given) | 84.6% | 83.8% | 85.3 | 84.1% | 107% | 64.1% | 73.2% | 92.5% | 98.2% | 94.3% | 111% | 88.1% | 110% | 76.2% | 88.8% | 124 | 123 | 109% | 104% | 108% |
